This passage reports Potency and outcome results from PubChem BioAssay (Tox21).

The nature of assay [1]: qHTS assay to identify small molecule antagonists of the thyroid receptor (TR) signaling pathway - cell viability counter screen (AID 743064). Note: nearly all actives have a fitted effect of over 50% in size. Note: potency is the fitted concentration of half-maximal effect. In short, it runs like this:
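Plate GH3.TRE-Luc cells; incubate 4 h at 37 °C; add compound, then T3 to 1 nM final; incubate 23.5 h; add CellTiter-Fluor; incubate 30 min at 37 °C, 5% CO2; read fluorescence.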
On the technique in general: Quantitative high-throughput screening tests each substance at several concentrations.

The nature of assay [2]: qHTS assay to identify small molecule antagonists of the thyroid receptor (TR) signaling pathway (AID 743065). Note: nearly all actives have a fitted effect of over 55% in size. Note: potency is the fitted concentration of half-maximal effect. Summed up:
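GH3.TRE-Luc rat pituitary cells carrying two TR response elements driving luciferase were plated for 4 h, given compound plus 1 nM T3 (final), and incubated 23.5 h at 37 C. ONE-Glo luminescence measured reporter inhibition; CellTiter-Fluor fluorescence tracked cytotoxicity.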

For assay [3], the system named is thyroid hormone receptor (rat, GH3 cells). The assay can be described thus: qHTS assay to identify small molecule agonists of the thyroid receptor (TR) signaling pathway (AID 743066; calls by dose curve).
Assay [4] in a line: qHTS assay to identify small molecule antagonists of the estrogen receptor alpha (ER-alpha) signaling pathway - cell viability counter screen (AID 743074; calls by dose curve;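 note: HEK293 cells carrying ER-alpha-UAS-bla reporter stimulated with 17beta-estradiol; nearly all actives have a fitted effect of over 45% in size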; note: potency is the fitted concentration of half-maximal effect).
Assay [5] in a line: qHTS assay to identify small molecule antagonists of the estrogen receptor alpha (ER-alpha) signaling pathway using the BG1 cell line - cell viability counter screen (AID 743081).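 Note: compound given together with 17beta-estradiol as the ER stimulus; series mostly up to about 70 µM; nearly all actives have a fitted effect of over 45% in size.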
Assay [6] in a line: qHTS assay to identify small molecule that activate the aryl hydrocarbon receptor (AhR) signaling pathway - cell viability counter screen (AID 743086). Note: nearly all actives have a fitted effect of over 45% in size. Note: potency is the fitted concentration of half-maximal effect. Summed up: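 HepG2-AhR-luc (HG2L7.5c1) cells, 4000/well, were preincubated 5 h at 37C, exposed to compound in qHTS format for 24 hr at 37C, then given CellTiter-Fluor for 30 min; viability was read as fluorescence in the reporter wells.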

The next assay has as its target Aromatase (Homo sapiens) (UniProt P11511). The assay can be described thus: qHTS assay to identify aromatase inhibitors (AID 743083). Note: nearly all actives have a fitted effect of over 55% in size. Note: potency is the fitted concentration of half-maximal effect.
Assay [7] can be described thus: qHTS assay to identify aromatase inhibitors - cell viability counter screen (AID 743084).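 Note: cells stimulated with testosterone during compound exposure; nearly all actives have a fitted effect of over 55% in size.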 Note: potency is the fitted concentration of half-maximal effect.
Assay [8] deals with Aryl hydrocarbon receptor (Homo sapiens) (UniProt P35869). The assay can be described thus: qHTS assay to identify small molecule that activate the aryl hydrocarbon receptor (AhR) signaling pathway (AID 743085).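 For activation: HG2L7.5c1 human HepG2 liver cells with stably integrated DRE-driven firefly reporter; series mostly up to about 70 µM.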 Note: nearly all actives have a fitted effect of over 15% in size. Note: potency is the fitted concentration of half-maximal effect. In short, it runs like this: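 Steps: seed HepG2-AhR-luc cells; allow 5 h at 37C; pin-transfer test compound or vehicle; incubate 24 h at 37C; add viability dye (30 min, 37C) and read fluorescence; add luciferase substrate (30 min, RT) and read luminescence.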
Sequence of Aryl hydrocarbon receptor (Homo sapiens) (P35869 whole entry, looked up): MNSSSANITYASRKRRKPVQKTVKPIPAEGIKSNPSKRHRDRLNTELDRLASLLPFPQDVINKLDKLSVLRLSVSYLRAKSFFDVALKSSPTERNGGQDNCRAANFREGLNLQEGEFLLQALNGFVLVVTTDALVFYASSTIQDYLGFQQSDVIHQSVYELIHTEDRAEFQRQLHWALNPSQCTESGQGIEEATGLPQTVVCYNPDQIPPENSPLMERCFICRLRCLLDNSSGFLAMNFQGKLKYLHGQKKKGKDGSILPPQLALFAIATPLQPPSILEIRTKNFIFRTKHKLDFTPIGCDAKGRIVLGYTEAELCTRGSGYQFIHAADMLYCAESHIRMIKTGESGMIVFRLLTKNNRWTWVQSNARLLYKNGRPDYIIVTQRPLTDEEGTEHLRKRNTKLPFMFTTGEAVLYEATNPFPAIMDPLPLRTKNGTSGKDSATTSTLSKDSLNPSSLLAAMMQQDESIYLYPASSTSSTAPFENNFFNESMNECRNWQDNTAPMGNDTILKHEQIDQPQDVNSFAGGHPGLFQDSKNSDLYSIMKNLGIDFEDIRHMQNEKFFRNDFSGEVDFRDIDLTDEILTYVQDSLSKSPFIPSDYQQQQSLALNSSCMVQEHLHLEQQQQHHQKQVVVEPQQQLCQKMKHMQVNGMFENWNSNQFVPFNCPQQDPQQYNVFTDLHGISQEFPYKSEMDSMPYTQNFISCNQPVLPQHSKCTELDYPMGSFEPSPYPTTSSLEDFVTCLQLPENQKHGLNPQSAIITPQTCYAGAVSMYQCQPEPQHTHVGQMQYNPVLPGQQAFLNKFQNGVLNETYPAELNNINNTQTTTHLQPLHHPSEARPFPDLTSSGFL

The target of assay [9] is Peroxisome proliferator-activated receptor gamma (Homo sapiens) (UniProt P37231). Nature of the assay: qHTS assay to identify small molecule agonists of the peroxisome proliferator-activated receptor gamma (PPARg) signaling pathway (AID 743094; active = well fitted activation curve with a large enough effect in the signal ratio in the repeat runs, not every such curve was filed as active; the % refers to the signal ratio). In short, it runs like this: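 Fluorescence-based beta-lactamase readout in HEK293H PPARg UAS-bla cells after 17 h compound exposure (37C) and 1 h B/G FRET substrate incubation at room temperature.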
Sequence of Peroxisome proliferator-activated receptor gamma (Homo sapiens) (P37231 whole entry, looked up): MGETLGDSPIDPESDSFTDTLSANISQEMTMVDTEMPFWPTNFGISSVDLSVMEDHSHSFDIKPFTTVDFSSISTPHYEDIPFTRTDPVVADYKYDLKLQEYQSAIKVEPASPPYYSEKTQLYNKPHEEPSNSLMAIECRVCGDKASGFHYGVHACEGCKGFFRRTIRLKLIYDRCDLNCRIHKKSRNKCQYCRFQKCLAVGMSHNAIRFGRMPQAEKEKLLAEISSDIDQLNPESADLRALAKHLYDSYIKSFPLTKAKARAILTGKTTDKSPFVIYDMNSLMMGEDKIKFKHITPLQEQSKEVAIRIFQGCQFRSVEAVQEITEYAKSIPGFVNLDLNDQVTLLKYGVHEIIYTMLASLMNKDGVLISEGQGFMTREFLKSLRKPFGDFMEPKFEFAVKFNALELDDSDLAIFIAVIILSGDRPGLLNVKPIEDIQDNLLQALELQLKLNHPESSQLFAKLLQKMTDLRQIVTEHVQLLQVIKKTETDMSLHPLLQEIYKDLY

In assay [10] the target is Estrogen receptor (Homo sapiens) (UniProt P03372). Nature of the assay: qHTS assay to identify small molecule agonists of the estrogen receptor alpha (ER-alpha) signaling pathway using the BG1 cell line (AID 743079). Note: nearly all actives have a fitted effect of over 20% in size.
Sequence of Estrogen receptor (Homo sapiens) (P03372 whole entry, looked up): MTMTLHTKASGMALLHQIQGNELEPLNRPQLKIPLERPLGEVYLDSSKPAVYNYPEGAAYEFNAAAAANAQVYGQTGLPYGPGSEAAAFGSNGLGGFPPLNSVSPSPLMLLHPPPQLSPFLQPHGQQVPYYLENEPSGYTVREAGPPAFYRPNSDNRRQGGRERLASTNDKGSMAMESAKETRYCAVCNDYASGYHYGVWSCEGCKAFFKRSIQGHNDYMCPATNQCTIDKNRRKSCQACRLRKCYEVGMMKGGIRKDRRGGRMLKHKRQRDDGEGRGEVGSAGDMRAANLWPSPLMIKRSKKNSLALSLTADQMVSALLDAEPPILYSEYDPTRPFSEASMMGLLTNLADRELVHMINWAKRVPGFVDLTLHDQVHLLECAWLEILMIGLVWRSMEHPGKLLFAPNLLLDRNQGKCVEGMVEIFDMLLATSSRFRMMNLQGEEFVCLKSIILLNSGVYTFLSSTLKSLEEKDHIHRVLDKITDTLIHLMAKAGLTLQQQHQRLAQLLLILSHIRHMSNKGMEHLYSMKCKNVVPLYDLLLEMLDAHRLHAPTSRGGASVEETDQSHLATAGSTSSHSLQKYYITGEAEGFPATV
Assay [11] in a line: qHTS assay to identify small molecule antagonists of the estrogen receptor alpha (ER-alpha) signaling pathway using the BG1 cell line (AID 743080; calls by dose curve;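 note: BG1 cells stimulated with 17beta-estradiol alongside compound; series mostly up to about 70 µM; nearly all actives have a fitted effect of over 25% in size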). Summed up: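 Readout is ONE-Glo luminescence, taken 30 min at room temperature after reagent addition, preceded by a CellTiter-Fluor viability read; BG1-Luc-4E2 cells had received compound and 17beta-estradiol for 21.5 h at 37 C.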

Assay [12] in a line: qHTS assay to identify small molecule antagonists of the peroxisome proliferator-activated receptor gamma (PPARg) signaling pathway - cell viability counter screen (AID 743194). Note: nearly all actives have a fitted effect of over 55% in size. Note: potency is the fitted concentration of half-maximal effect. Summed up: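 PPARg-UAS-bla HEK293H cells were plated, rested 5 h at 37 C, then treated with compounds plus rosiglitazone (50 nM final) for 17 h at 37 C; viability was then read by CellTiter-Glo luminescence after 30 min at room temperature.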

Assay [13] is described as follows: qHTS assay for small molecule activators of the heat shock response signaling pathway - cell viability counter screen (AID 743209). Note: nearly all actives have a fitted effect of over 50% in size. Note: potency is the fitted concentration of half-maximal effect. In short, it runs like this:
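To flag cytotoxic compounds, HSE-bla HeLa cells plated at 1500 cells/well were dosed for 5 h at 37 C, followed by the reporter FRET read and then CellTiter-Glo, with luminescence recorded 30 min after reagent addition.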

Assay [14] is described as follows: qHTS assay for small molecule agonists of the antioxidant response element (ARE) signaling pathway (AID 743202; active = well fitted activation curve with a large enough effect in the signal ratio in the repeat runs, not every such curve was filed as active; the % refers to the signal ratio). In short, it runs like this: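 Steps: seed ARE-bla HepG2 cells (2,000/well); incubate 5 h at 37 C; add compounds by pin tool; incubate 16 h at 37 C; add FRET substrate; read fluorescence after 2 h at RT.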
Assay [15] is described as follows: qHTS assay for small molecule agonists of the antioxidant response element (ARE) signaling pathway - cell viability counter screen (AID 743203; calls by dose curve; note: nearly all actives have a fitted effect of over 55% in size). Summed up: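 Parallel cytotoxicity read-out for the ARE-bla screen: HepG2 reporter cells, 16 hrs with compounds, then CellTiter-Glo luminescence.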
Assay [16] can be described thus: qHTS assay for small molecule activators of the heat shock response signaling pathway (AID 743210; active = well fitted activation curve with a large enough effect in the signal ratio in the repeat runs, with a control signal flat, not every such curve was filed as active; the % refers to the signal ratio;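 note: HeLa cells with beta-lactamase reporter driven by heat shock elements; series mostly up to about 63 µM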). In short, it runs like this:
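Activation of heat shock element-controlled beta-lactamase expression is measured in HeLa cells by LiveBLAzer FRET fluorescence, with compound exposure lasting 5 h at 37 C and substrate loading 2.5 h at room temperature.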

Structures are written as SMILES. Several values for one entry are separate records, joined by “and”; a condition that tells them apart may be missing. Equal values may be shown once. Inconclusive results are not listed. Activity calls are given as the source filed them. Unless noted, calls come from the whole dose curve; as a rule, active = well fitted curve in the direction sought with a large enough effect in the repeat runs; inconclusive = weak or mixed curves; inactive = no such curve, though single readings can be large; an effect the other way counts as inactive or inconclusive.

Sequence of Aromatase (Homo sapiens) (P11511 whole entry, looked up): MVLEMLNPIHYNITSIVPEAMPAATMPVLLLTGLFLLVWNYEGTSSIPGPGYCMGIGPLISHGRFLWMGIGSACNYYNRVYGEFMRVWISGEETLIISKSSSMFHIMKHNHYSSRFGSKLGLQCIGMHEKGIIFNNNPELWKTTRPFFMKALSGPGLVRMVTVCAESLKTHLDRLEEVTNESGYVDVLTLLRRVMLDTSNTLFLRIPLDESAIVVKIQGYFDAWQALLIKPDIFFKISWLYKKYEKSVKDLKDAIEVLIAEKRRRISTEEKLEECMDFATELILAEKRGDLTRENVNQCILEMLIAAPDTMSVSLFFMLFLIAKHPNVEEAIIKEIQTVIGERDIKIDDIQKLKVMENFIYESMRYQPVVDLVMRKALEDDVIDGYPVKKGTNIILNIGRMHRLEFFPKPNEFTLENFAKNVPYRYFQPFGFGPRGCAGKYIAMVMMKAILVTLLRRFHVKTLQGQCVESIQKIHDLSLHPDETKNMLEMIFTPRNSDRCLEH

With `CCN(CC)C(=O)c1cccnc1`, the Potency entry in [1], in assay [2], in [3], in assay [4], in [5] and in assay [6] was “inactive” throughout.

For `CCCC(CCC)C(=O)OC1C[C@H]2CC[C@@H](C1)[N+]2(C)C` (stereo partly drawn), the Potency result (in [1]; in assay [2]; in [3]; in [4]; in assay [5]; with Aromatase (Homo sapiens)) was “inactive” throughout. Moreover, the Potency result in [7], in assay [8], in assay [6] and in [9] was “inactive” throughout.

Take `COc1cc2c(c(OC)c1OC)-c1c(cc3c(c1OC)OCO3)C[C@@H](C)[C@](C)(O)C2`: the Potency result (in assay [1]; in assay [2]; in [3]; in [4]; with Aromatase (Homo sapiens); in assay [9]) was “inactive” throughout. Also, in assay [6], the Potency is 29.8 µM (active).

Consider `CCCCCCCCCC[N+](C)(CCCCCCCCCC)CCC[Si](OC)(OC)OC`, for which the Potency in assay [1] was 21.7 µM (active); in assay [2], 21.7 µM (active); in assay [4], 49 µM (active); with Aromatase (Homo sapiens), 61.1 µM (active); in assay [7], 61.1 µM (active); in assay [12], 30.9 µM (active). Further, in assay [13], the Potency is 13.8 µM (active). Moreover, the Potency entry in assay [3], in [10], in [11], in assay [5] and in [8] was “inactive” each time.

`CC(CNC(=O)c1cccnc1)NC(=O)c1cccnc1` (stereo not drawn): the Potency result (in assay [1]; in [2]; in assay [3]; in assay [4]; in assay [5]; with Aromatase (Homo sapiens)) was “inactive” in each case. Further, the Potency entry in assay [7], in [8], in [6] and in assay [9] was “inactive” each time.

In the case of `C[C@@H]1O[C@@H](OC[C@H]2O[C@@H](Oc3c(-c4ccc(OCCO)c(OCCO)c4)oc4cc(OCCO)cc(O)c4c3=O)[C@H](O)[C@@H](O)[C@@H]2O)[C@H](O)[C@H](O)[C@H]1O`, the Potency entry (in assay [1]; in [2]; in assay [3]; in assay [4]; in [5]; with Aromatase (Homo sapiens)) was “inactive” in each case. In addition, the Potency entry in assay [7], in assay [8], in assay [6] and in assay [9] was “inactive” each time.

On to `O=C(O)c1cc(=O)c2c3nc4ccccc4oc-3cc(=O)c2[nH]1`, for which the Potency result (in assay [1]; in assay [2]; in [3]; in assay [4]; in assay [5]; with Aromatase (Homo sapiens)) was “inactive” each time. The Potency result in assay [7], in assay [6] and in assay [9] was “inactive” each time. In addition, the Potency in assay [8] is 4.22 µM (active).

As for `CCN(CC)C(=O)[C@]1(c2ccccc2)C[C@@H]1CN`, the Potency result in assay [1], in [2], in assay [3], in assay [4], in assay [5] and in assay [6] was “inactive” throughout.

As for `N[C@@H](Cc1ccc(O)c(O)c1)C(=O)O`, the Potency result (in [1]; in [2]; in [3]; in [4]; in assay [5]; with Aromatase (Homo sapiens)) was “inactive” each time. For the same compound, the Potency entry in assay [7], in assay [8], in assay [6] and in assay [9] was “inactive” each time.

For `CC1(C)C[C@@H]1C(=O)N/C(=C\CCCCSC[C@H](N)C(=O)O)C(=O)O`, the Potency entry (in assay [1]; in [2]; in [3]; in assay [4]; in assay [5]; with Aromatase (Homo sapiens)) was “inactive” throughout. For the same compound, the Potency result in assay [7], in assay [8] and in [6] was “inactive” throughout.

Regarding `COc1cc([C@@H]2c3cc4c(cc3[C@@H](O[C@@H]3O[C@@H]5CO[C@@H](C)O[C@H]5[C@H](O)[C@H]3O)[C@H]3COC(=O)[C@H]23)OCO4)cc(OC)c1O`, the Potency in assay [1] was 4.28 µM (active); in assay [2], 9.44 µM (active) and 3.4 µM (active). Further, the Potency entry (in assay [3]; in [4]; in assay [5]; with Aromatase (Homo sapiens); in assay [7]; in assay [8]) was “inactive” each time. Besides, the Potency entry in [6] and in assay [12] was “inactive” in each case.

With `C[S+](CC[C@H](N)C(=O)O)C[C@H]1O[C@@H](n2cnc3c(N)ncnc32)[C@H](O)[C@@H]1O` (stereo partly drawn), the Potency entry (in assay [1]; in assay [2]; in [3]; in [4]; in assay [5]; in the assay with Aromatase (Homo sapiens)) was “inactive” each time. In addition, the Potency result in assay [7], in assay [8] and in assay [6] was “inactive” in each case.

As for `CC1(C)S[C@@H]2[C@H](NC(=O)[C@H](N)c3ccc(O)cc3)C(=O)N2[C@H]1C(=O)O`, the Potency result (in assay [1]; in assay [2]; in assay [3]; in [4]; in assay [5]; with Aromatase (Homo sapiens)) was “inactive” throughout. For the same compound, the Potency entry in assay [7], in assay [8] and in assay [6] was “inactive” in each case.

With `CC(=O)Nc1ccc(OC(C)=O)cc1`, the Potency result in assay [1], in assay [2], in assay [3], in [4], in [5] and in assay [6] was “inactive” throughout.

For the compound `COc1c(Br)cc(Br)c(C)c1Br`, the Potency result in assay [1], in [2], in assay [3], in assay [4], in assay [5] and in assay [6] was “inactive” each time. Moreover, the Potency result in assay [12], in [14], in [15] and in assay [13] was “inactive” each time. Besides, the outcome in [16] was inactive.

As to `CC(C)c1ncc([N+](=O)[O-])n1C`, the Potency entry (in assay [1]; in assay [2]; in assay [3]; in assay [4]; in [5]; in the assay with Aromatase (Homo sapiens)) was “inactive” throughout. For the same compound, the Potency entry in assay [7], in [8] and in assay [6] was “inactive” in each case.

As to `NC(N)=NCC1COC2(CCCCC2)O1` (stereo not drawn), the Potency result (in [1]; in [2]; in assay [3]; in assay [4]; in [5]; in the assay with Aromatase (Homo sapiens)) was “inactive” each time. Also, the Potency result in [7], in [8], in [6] and in assay [9] was “inactive” in each case.

As for `CCC(NC(C)C)C(O)c1ccc(O)c(O)c1` (stereo not drawn), the Potency result (in [1]; in [2]; in assay [3]; in [4]; in assay [5]; with Aromatase (Homo sapiens)) was “inactive” in each case. Besides, the Potency entry in [7], in assay [8] and in assay [6] was “inactive” in each case.

Consider `CC(=O)Oc1cc(C(F)(F)F)ccc1C(=O)O`, for which the Potency result (in [1]; in assay [2]; in [3]; in assay [4]; in assay [5]; in the assay with Aromatase (Homo sapiens)) was “inactive” in each case. In addition, the Potency entry in assay [7], in [8], in assay [6] and in [9] was “inactive” each time.
